# Experimental data reported in PubChem BioAssay (NCATS).
# Inconclusive results are not listed. The source made the active and inactive calls. The call rests on the fitted dose curve; in most records, active means well fitted inhibition curve with a large enough effect; inconclusive means small, poorly fitted or top-dose-only effect; inactive means flat fitted curve, though single readings scatter. Where a SMILES comes first, the peptide text is derived from it. Bridges are numbered along the chain shown (N, C = ends). [ ]: non-standard residue; d: D form. hArg = N=C(N)NCCCC[C@H](N)C(=O)O; Mpa = O=C(O)CCS
# Tested on: astro (control astrocytes)
# Experiment: Drug repurposing screens with cells derived from glioblastoma tumor samples (AID 1345199); further: nearly all actives have a fitted effect of over 40% in size
# Details: viability, ATP luminescence, 48 h; series mostly up to 45.9 µM; activity, negative = cell killing: at the top concentration
# Procedure, shortened: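 Four patient lines of CD133+ GBM neurospheres were screened at several concentrations; hits were retested in those lines plus three slower-growing GBM lines, using 48-hour treatment and ATP-based viability.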
# On the % scale 0 is the no-effect control and ±100 the full control effect.
row,Compound,"activity, negative = cell killing"
1,CC(=O)Oc1cccc(C)c1,-11% (inactive)
2,C[N+](C)(C)CC[N+]1(C)Cc2c(Cl)c(Cl)c(Cl)c(Cl)c2C1,-13.6% (inactive)
3,CCCCCCCCCCOc1cc2c(=O)c(C(=O)OCC)c[nH]c2cc1OCC,-9.57% (inactive)
4,CCc1cccc(CC)c1NC(=O)CN(CC(=O)O)CC(=O)O,-13.4% [at 21.2 µM] (inactive)
5,CCN1CC(CCN2CCOCC2)C(c2ccccc2)(c2ccccc2)C1=O (configuration not stated),-5.26% (inactive)
6,O=C(CCBr)N1CCN(C(=O)CCBr)CC1,-15.2% (inactive)
7,CNCc1ccccc1,9.54% (inactive)
8,CC(N)CCCC(C)(C)O (configuration not stated),-14.2% (inactive)
9,OCc1ccc(Cl)cc1Cl,-3.28% (inactive)
10,O=S1(=O)OC(c2ccc(O)cc2)(c2ccc(O)cc2)c2ccccc21,-23.6% (inactive)
11,Cc1onc(-c2ccccc2)c1-c1ccc(S(N)(=O)=O)cc1,-17.4% (inactive)
12,NCc1ccc(S(N)(=O)=O)cc1,-9.75% [at 21.2 µM] (inactive)
13,NC(=O)[C@@H]1CSSCCC(=O)N[C@@H](CCCCN=C(N)N)C(=O)NCC(=O)N[C@@H](CC(=O)O)C(=O)N[C@@H](Cc2c[nH]c3ccccc23)C(=O)N2CCC[C@H]2C(=O)N1 ([Mpa][hArg]GDWPC-NH2; disulfide 1-7),0.882% (inactive)
14,CC1CCN(CCCC(=O)c2ccc(F)cc2)CC1,-17.8% (inactive)
15,Nc1c2c(nc3c1CCC3)CCCC2,-8.79% (inactive)
16,CCN(CC)CC1CCCCN1CC(=O)N1c2ccccc2C(=O)Nc2cccnc21 (configuration not stated),-28.6% (inactive)
17,NNc1nnc(NN)c2ccccc12,-19.3% (inactive)
18,Cc1c(NC(C)C)c(=O)n(-c2ccccc2)n1C,-1.26% (inactive)
19,CCCCCCCCCCC(CO)CCCCCCCC (configuration not stated),-20.3% (inactive)

row,Compound,"activity, negative = cell killing"
1,CC(C)(C)C(=O)OCOC(=O)[C@@H]1N2C(=O)[C@@H](NC(=O)[C@H](N)c3ccccc3)[C@H]2SC1(C)C,-3.19% [at 21.2 µM] (inactive)
2,CC(=O)N(CC(O)CN(C(C)=O)c1c(I)c(C(=O)NCC(O)CO)c(I)c(C(=O)NCC(O)CO)c1I)c1c(I)c(C(=O)NCC(O)CO)c(I)c(C(=O)NCC(O)CO)c1I (configuration not stated),-7.78% [at 21.2 µM] (inactive)
3,CNc1c2c(nn1C)CCCC2,4.71% (inactive)
4,O[C@@H]1CO[C@H]2[C@@H]1OC[C@@H]2O,-15.6% (inactive)
5,c1ccc2[nH]ccc2c1,-9.55% (inactive)
6,NS(=O)(=O)c1cc(-c2nn[nH]n2)c(NCc2cccs2)cc1Cl,-20.2% (inactive)
7,CCOC(=O)[C@H](CCc1ccccc1)N[C@@H](C)C(=O)N1Cc2cc(OC)c(OC)cc2C[C@H]1C(=O)O,-13.4% (inactive)
8,Cc1ccc(S(=O)(=O)NC(=O)NC2CCCCC2)cc1,-2.71% (inactive)
9,CCOC(=O)OC(C)OC(=O)[C@@H]1N2C(=O)[C@@H](NC(=O)[C@H](N)c3ccccc3)[C@H]2SC1(C)C (some centres not stated),-7.95% [at 21.2 µM] (inactive)
10,CC(=O)[C@@]1(O)CC[C@H]2[C@@H]3C[C@H](C)C4=CC(=O)C=C[C@]4(C)[C@@]3(F)[C@@H](O)C[C@@]21C,-2.76% [at 21.2 µM] (inactive)
11,O=c1[nH]c2cc(C(F)(F)F)c(N3CCOCC3)cc2n(CP(=O)(O)O)c1=O,-9.81% (inactive)
12,NC(N)=NCCN1CCCCCCC1,-6.82% [at 21.2 µM] (inactive)
13,CC(C)=CCC[C@@](C)(O)[C@H]1CC=C(C)CC1,-7.37% (inactive)
14,Cn1c(=O)c2c(ncn2CCO)n(C)c1=O,-14.7% (inactive)
15,Cc1c(Cn2ccnc2)c2ccccc2n1CCC(=O)O,-12% (inactive)
16,CCCCC1(COC(=O)CCC(=O)O)C(=O)N(c2ccccc2)N(c2ccccc2)C1=O,-8.07% [at 21.2 µM] (inactive)
17,NS(=O)(=O)c1ccc(C(=O)O)cc1,-13.2% (inactive)
18,C[C@@H](c1ncncc1F)C(O)(Cn1cncn1)c1ccc(F)cc1F (some centres not stated),-22.8% (inactive)
